Measurements as given in PubChem BioAssay (Tox21).
Values without a mark were called inactive. Inconclusive results are not listed. A call without a number means that no potency is given here. Calls of active or inactive are those of the source. Unless noted, the call rests on the fitted dose curve. Square brackets hold non-standard residues; d marks the D form. Peptide text beside a SMILES is read from it. * marks the point of attachment. Sta = CC(C)C[C@H](N)[C@@H](O)CC(=O)O; Isovaleryl = CC(C)CC(=O)*

Legend:
[1] = p53 small molecule agonists, cell-based qHTS assay with human liver microsomes (AID 1963577); conditions: HCT-116 p53RE-bla with human liver microsomes, ratio, 16 h; series mostly up to 66 µM;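 further: p53 response element beta-lactamase reporter cells with liver microsomes plus NADPH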
Outline: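 Reporter activation was measured by LiveBLAzer fluorescence intensity in p53RE-bla cells, which had been exposed to compounds for 16 h at 37 C alongside 0.5 mg/mL human liver microsomes and 0.5 mg/mL NADPH (final concentrations).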

[2] = p53 small molecule agonists, cell-based qHTS assay with rat liver microsomes (AID 1963578); conditions: HCT-116 p53RE-bla, beta-lactamase ratio, 16 h; series mostly up to 66 µM
Outline: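 Compound in DMSO added to p53RE-bla cells 5 h post-plating; rat microsomes/NADPH 0.5 mg/mL final; 16 h, 37 C; LiveBLAzer 2 h RT.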

[3] = p53 small molecule agonists, cell-based qHTS assay with rat liver microsomes: qHTS cell viability counter screen (AID 1963580); conditions: p53RE-bla HCT-116 + rat microsomes, ATP viability, 16 h; series mostly up to 66 µM; further: nearly all actives have a fitted effect of over 45% in size
Outline: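 p53RE-bla HCT-116 cells (4,000/well) rested 5 h at 37 C, then given Tox21 compounds in DMSO with rat liver microsomes (0.5 mg/mL final) plus NADPH (0.5 mg/mL final) for 16 h at 37 C. Viability read by CellTiter-Glo luminescence after 30 min at room temperature.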

[4] = p53 small molecule agonists, cell-based qHTS assay: qHTS cell viability counter screen (AID 1963581); conditions: p53RE-bla HCT-116 viability, ATP luminescence, 16 h; series mostly up to 66 µM; further: nearly all actives have a fitted effect of over 45% in size; further: potency means the concentration at half of the fitted maximal effect
Outline: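 Cells: HCT-116 with p53 response element-driven beta-lactamase. Treatment: 16 h, 37 C, compounds in DMSO. Read: CellTiter-Glo luminescence after 30 min RT.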

[5] = p53 small molecule agonists, cell-based qHTS assay (AID 1963582; active means well fitted activation curve with a large enough effect in the signal ratio in the repeat runs, not every such curve was filed as active; the % refers to the signal ratio); conditions: HCT-116 p53RE-bla reporter, beta-lactamase FRET ratio, 16 h; series mostly up to 66 µM
Outline: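 Quantitative HTS in p53RE-bla cells: after a 5 h settling period, compounds delivered in DMSO were left on cells for 16 h at 37 C, and reporter induction was measured as fluorescence following 2 h substrate loading.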

[6] = target: 5-hydroxytryptamine receptor 2A (Homo sapiens) (UniProt P28223); assay: 5-hydroxytryptamine receptor 2A (HTR2A) small molecule antagonists, cell-based qHTS assay (AID 1963586); conditions: HTR2A-CHO cells, DOI-induced calcium flux, fluorescence; series mostly up to 61.5 µM; further: nearly all actives have a fitted effect of over 45% in size; further: potency means the concentration at half of the fitted maximal effect
Outline: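 Antagonist-mode intracellular calcium assay: DOI (4 nM) added after 5 min compound pre-incubation at room temperature to dye-loaded HTR2A-CHO cells. Fluorescence followed for 3 min, sampled every second.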

[7] = target: 5-hydroxytryptamine receptor 2A (Homo sapiens) (UniProt P28223); assay: 5-hydroxytryptamine receptor 2A (HTR2A) small molecule agonists, cell-based qHTS assay (AID 1963587); conditions: HTR2A-CHO cells, calcium flux fluorescence, agonist mode; series mostly up to 76.8 µM; further: nearly all actives have a fitted effect of over 30% in size; further: potency means the concentration at half of the fitted maximal effect
Outline: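 HTR2A-CHO cells, plated 18 h at 37 C/5% CO2, dye-loaded 1 h at 37 C; compounds in DMSO added by pin tool (agonist mode). Intracellular calcium flux read as kinetic fluorescence on FDSS over 2 min at 1 s intervals.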

[8] = target: Muscarinic acetylcholine receptor M1 (Homo sapiens) (UniProt P11229); assay: Cholinergic receptor muscarinic 1 (CHRM1) small molecule antagonists, cell-based qHTS assay (AID 1963588); conditions: CHRM1-CHO antagonist mode, calcium flux fluorescence; series mostly up to 61.5 µM; further: nearly all actives have a fitted effect of over 40% in size
Outline: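 CHRM1-CHO calcium-flux assay, antagonist mode. Cells were seeded 18 h, dye-loaded 1 h at 37 C and given compound for 5 min at RT, then acetylcholine was added at 50nM. FDSS fluorescence was read 3 min; 15 concentrations, three runs.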

[9] = target: Beta-2 adrenergic receptor (Homo sapiens) (UniProt P07550); assay: Adrenergic beta2 receptor (ADRB2) small molecule antagonists, cell-based qHTS assay (AID 1963592); conditions: CHO-ADRB2 cells, isoproterenol-stimulated cAMP HTRF ratio, 0.5 h; series mostly up to 92.4 µM; further: nearly all actives have a fitted effect of over 50% in size
Outline: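 Cells (CHO, stable ADRB2 overexpression) incubated 18-20hr at 37C; compounds added from DMSO; agonist mix (1nM isoproterenol, 100uM IBMX, 25uM Ro-20-1724) added; 0.5hr RT; d2-cAMP and anti-cAMP-cryptate added; 1hr RT; 665/615 nm read.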

[10] = target: D(2) dopamine receptor (Homo sapiens) (UniProt P14416); assay: Dopamine D2 receptor (DRD2) small molecule agonists, cell-based qHTS assay (AID 1963594); conditions: HEK293-DRD2 cAMP HTRF, agonist mode, 30 min; series mostly up to 92.4 µM; further: nearly all actives have a fitted effect of over 35% in size
Outline: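 HEK293 cells stably expressing DRD2 were cultured 24 h at 37 C, then given Ro20-1724 (0.1 mM final) and compounds for 10 min at room temperature. NKH477 (200nM) was then added for 30 min. cAMP was read by HTRF.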

[11] = target: D(2) dopamine receptor (Homo sapiens) (UniProt P14416); assay: Dopamine D2 receptor (DRD2) small molecule antagonists, cell-based qHTS assay (AID 1963595; active means well fitted inhibition curve with a large enough effect in the signal ratio in the repeat runs, with a control signal flat; the % refers to the signal ratio); conditions: HEK293-DRD2 cAMP HTRF antagonist mode; series mostly up to 92.4 µM
Outline: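 HEK293 cells stably expressing DRD2, preincubated with 0.1 mM Ro20-1724 and compounds 10 min, were stimulated with 200 nM NKH477 plus 12 nM quinpirole for 30 min at room temperature; cAMP measured by HTRF (665/620 nm).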

[12] = target: Muscarinic acetylcholine receptor M1 (Homo sapiens) (UniProt P11229); assay: Cholinergic receptor muscarinic 1 (CHRM1) small molecule agonists, cell-based qHTS assay (AID 1963589); conditions: CHRM1-CHO cells, agonist mode, calcium flux fluorescence; series mostly up to 76.8 µM; further: nearly all actives have a fitted effect of over 35% in size
Outline: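 Agonist-mode qHTS in CHO cells stably carrying human muscarinic M1. Intracellular calcium is tracked by fluorescence every second after compound transfer; each compound runs at 15 concentrations in three independent runs.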

[13] = target: Beta-2 adrenergic receptor (Homo sapiens) (UniProt P07550); assay: Adrenergic beta2 receptor (ADRB2) small molecule agonists, cell-based qHTS assay (AID 1963593); conditions: CHO-ADRB2 cells, cAMP HTRF, 30 min; series mostly up to 92.4 µM; further: potency means the concentration at half of the fitted maximal effect;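 on activation: CHO cells stably overexpressing human ADRB2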
Outline: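 CHO cells stably over-expressing ADRB2 were plated overnight at 37C, then dosed with compounds plus a stimulation mix containing 100uM IBMX and 25uM Ro-20-1724 for 0.5hr at room temperature. cAMP was measured by HTRF competition, 1hr.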

[14] = target: Gonadotropin-releasing hormone receptor (Homo sapiens) (UniProt P30968); assay: Human gonadotropin-releasing hormone receptor (GnRHR) small molecule agonists, calcium flux assay in GnRHR-HEK293 cells (AID 1920063); conditions: calcium flux fluorescence, agonist mode; series mostly up to 57.6 µM; further: nearly all actives have a fitted effect of over 35% in size
Outline: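 Cells: HEK293 stably expressing human GnRHR. Steps: overnight (18 h) culture, 1 h calcium dye loading at 37 C, compound addition, kinetic fluorescence read at 480/540 nm. Each compound tested at 15 concentrations in triplicate.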

[15] = target: KiSS-1 receptor (Homo sapiens) (UniProt Q969F8); assay: Human kisspeptin (KISS1R) small molecule agonists, calcium flux assay in KISS1R-HEK293 cells (AID 1920064; active means well fitted activation curve with a large enough effect in the repeat runs); conditions: KISS1R-HEK293, calcium flux fluorescence, agonist; series mostly up to 76.8 µM
Outline: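 Cells plated and incubated 18 h; dye added, 1 h at 37 C; compounds in DMSO pinned in; signal read at 480/540 nm every second for 3 min. Each compound tested at 15 concentrations in triplicate.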

[16] = G protein-coupled receptor (GPCR) small molecule agonists, calcium flux assay: HEK293 wild type cell line counter screen (AID 1920065); conditions: HEK293 WT calcium flux, fluorescence, agonist mode; series mostly up to 57.6 µM
Outline: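 Counter-screen of the Tox21 10K library for non-specific calcium release: dye-loaded cells received compounds in DMSO and were monitored by kinetic fluorescence (480/540 nm, 3 min). Fifteen concentrations, run in triplicate.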

[17] = cAMP Responsive Elements (CRE) small molecule agonists, cell-based qHTS assay (AID 1963590); conditions: CRE-bla HEK293T, beta-lactamase FRET ratio, 3 h; series mostly up to 92.4 µM
Outline: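 Agonist mode qHTS in CRE-bla HEK 293T cells: compounds dosed from DMSO for 3 h at 37 C/5% CO2, followed by LiveBLAzer B/G FRET substrate for 2 h at room temperature.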

[18] = cAMP Responsive Elements (CRE) small molecule antagonists, cell-based qHTS assay (AID 1963591; active means well fitted inhibition curve with a large enough effect in the signal ratio in the repeat runs, not every such curve was filed as active; the % refers to the signal ratio); conditions: CRE-bla HEK293T, beta-lactamase FRET ratio; series mostly up to 92.4 µM
Outline: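 Antagonist mode: test compounds are co-incubated with the adenylyl cyclase activator NKH477 (0.25 uM final) on CRE-bla HEK293T cells for 3 h at 37 °C, followed by LiveBLAzer substrate loading.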

[19] = p53 small molecule agonists, cell-based qHTS assay with human liver microsomes: qHTS cell viability counter screen (AID 1963579); conditions: p53RE-bla HCT-116 viability, ATP luminescence, 16 h, HLM; series mostly up to 66 µM; further: nearly all actives have a fitted effect of over 45% in size; further: potency means the concentration at half of the fitted maximal effect
Outline: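 HLM-supplemented (0.5 mg/mL final) and NADPH-supplemented (0.5 mg/mL final) p53RE-bla cultures, 4,000 cells per well, were dosed with compounds in DMSO for 16 h at 37 C; luminescent ATP detection (CellTiter-Glo, 30 min, room temperature) quantified surviving cells.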

D(2) dopamine receptor (Homo sapiens), sequence (P14416 whole entry, looked up): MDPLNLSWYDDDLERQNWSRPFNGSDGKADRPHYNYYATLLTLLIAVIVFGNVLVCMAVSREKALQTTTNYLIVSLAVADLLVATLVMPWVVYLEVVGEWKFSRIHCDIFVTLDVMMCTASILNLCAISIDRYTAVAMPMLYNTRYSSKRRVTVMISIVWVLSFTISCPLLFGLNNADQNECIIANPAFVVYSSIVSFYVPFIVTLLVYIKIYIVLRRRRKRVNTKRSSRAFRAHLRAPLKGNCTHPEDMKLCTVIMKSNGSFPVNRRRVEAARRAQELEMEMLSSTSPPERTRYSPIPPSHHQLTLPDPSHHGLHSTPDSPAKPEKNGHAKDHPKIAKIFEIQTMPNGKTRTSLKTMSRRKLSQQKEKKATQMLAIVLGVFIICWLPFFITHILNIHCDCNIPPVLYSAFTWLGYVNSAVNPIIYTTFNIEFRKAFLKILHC
Beta-2 adrenergic receptor (Homo sapiens), sequence (P07550 whole entry, looked up): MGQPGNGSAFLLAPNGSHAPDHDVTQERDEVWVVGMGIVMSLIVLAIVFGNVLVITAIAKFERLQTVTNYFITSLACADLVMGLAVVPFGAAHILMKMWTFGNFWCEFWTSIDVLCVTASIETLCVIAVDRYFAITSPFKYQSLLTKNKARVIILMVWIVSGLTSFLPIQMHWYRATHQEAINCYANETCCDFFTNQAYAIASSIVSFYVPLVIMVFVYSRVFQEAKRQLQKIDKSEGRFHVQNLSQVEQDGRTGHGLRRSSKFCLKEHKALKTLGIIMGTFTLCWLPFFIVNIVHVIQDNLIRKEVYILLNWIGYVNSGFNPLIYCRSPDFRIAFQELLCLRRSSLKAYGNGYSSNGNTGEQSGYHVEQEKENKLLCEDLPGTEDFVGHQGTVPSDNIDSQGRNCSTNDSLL
KiSS-1 receptor (Homo sapiens), sequence (Q969F8 whole entry, looked up): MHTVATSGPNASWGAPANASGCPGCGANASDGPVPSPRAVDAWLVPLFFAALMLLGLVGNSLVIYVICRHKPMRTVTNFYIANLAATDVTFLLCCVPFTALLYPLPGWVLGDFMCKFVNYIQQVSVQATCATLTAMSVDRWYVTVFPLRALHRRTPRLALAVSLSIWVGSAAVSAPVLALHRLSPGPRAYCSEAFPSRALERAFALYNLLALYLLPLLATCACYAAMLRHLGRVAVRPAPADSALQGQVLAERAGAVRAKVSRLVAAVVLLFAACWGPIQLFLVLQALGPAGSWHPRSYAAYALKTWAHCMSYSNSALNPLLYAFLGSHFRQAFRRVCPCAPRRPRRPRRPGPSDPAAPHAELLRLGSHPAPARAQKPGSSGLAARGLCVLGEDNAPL
Gonadotropin-releasing hormone receptor (Homo sapiens), sequence (P30968 whole entry, looked up): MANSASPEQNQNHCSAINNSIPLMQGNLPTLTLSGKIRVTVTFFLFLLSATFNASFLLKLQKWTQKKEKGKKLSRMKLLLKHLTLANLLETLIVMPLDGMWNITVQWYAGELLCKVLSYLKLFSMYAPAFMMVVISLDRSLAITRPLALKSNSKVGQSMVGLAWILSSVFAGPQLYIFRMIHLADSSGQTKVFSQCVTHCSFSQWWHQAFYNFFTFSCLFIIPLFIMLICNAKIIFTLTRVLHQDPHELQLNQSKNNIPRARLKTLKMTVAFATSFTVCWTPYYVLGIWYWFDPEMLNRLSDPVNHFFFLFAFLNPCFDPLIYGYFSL
5-hydroxytryptamine receptor 2A (Homo sapiens), sequence (P28223 whole entry, looked up): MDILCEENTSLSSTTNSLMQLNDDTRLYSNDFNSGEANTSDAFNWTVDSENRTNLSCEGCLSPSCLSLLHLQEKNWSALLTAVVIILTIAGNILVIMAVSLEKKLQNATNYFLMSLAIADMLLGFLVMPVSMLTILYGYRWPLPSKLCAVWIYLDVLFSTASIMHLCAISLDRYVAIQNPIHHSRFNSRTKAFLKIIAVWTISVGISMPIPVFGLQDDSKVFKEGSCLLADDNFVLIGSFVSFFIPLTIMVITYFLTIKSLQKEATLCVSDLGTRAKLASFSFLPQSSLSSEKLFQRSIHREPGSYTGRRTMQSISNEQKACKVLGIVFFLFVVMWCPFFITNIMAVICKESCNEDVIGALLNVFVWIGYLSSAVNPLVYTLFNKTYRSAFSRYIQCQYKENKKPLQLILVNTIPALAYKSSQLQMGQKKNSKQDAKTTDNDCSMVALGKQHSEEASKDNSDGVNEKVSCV
Muscarinic acetylcholine receptor M1 (Homo sapiens), sequence (P11229 whole entry, looked up): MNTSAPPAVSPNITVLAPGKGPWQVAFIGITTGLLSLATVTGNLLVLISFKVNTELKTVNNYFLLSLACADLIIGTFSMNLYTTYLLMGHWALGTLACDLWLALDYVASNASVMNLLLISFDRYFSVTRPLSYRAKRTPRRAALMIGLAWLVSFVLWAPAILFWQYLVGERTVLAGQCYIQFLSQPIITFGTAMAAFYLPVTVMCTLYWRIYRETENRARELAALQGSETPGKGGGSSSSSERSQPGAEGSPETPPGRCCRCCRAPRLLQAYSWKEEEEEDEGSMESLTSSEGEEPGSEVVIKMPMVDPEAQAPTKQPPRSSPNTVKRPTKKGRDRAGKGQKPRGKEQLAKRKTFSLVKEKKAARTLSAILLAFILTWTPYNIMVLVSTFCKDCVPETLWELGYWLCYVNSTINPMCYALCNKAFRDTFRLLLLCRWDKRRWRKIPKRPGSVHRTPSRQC

Row | Structure (SMILES) | Potency [1] | Potency [2] | Potency [3] | Potency [4] | Potency [5] | Potency [6] | Potency [7] | Potency [8] | Potency [9] | Potency [10] | Potency [11] | Potency [12] | Potency [13] | Potency [14] | Potency [15] | Potency [16] | Potency [17] | Potency [18] | Potency [19]
1 | O=C(O)/C=C/C(=O)O | inactive | inactive | inactive | inactive | inactive |  |  |  |  |  |  |  |  |  |  |  |  |  | 
2 | Cc1ccc2ccccc2c1C |  |  |  |  |  | inactive | inactive | inactive | inactive | inactive | inactive |  |  |  |  |  |  |  | 
3 | CC(C)(C)c1ccc(O)cc1 |  |  |  |  |  | inactive | inactive | inactive | inactive | inactive | inactive | inactive | inactive |  |  |  |  |  | 
4 | CC(C)CC(=O)N[C@H](C(=O)N[C@H](C(=O)N[C@@H](CC(C)C)[C@@H](O)CC(=O)N[C@@H](C)C(=O)N[C@@H](CC(C)C)[C@@H](O)CC(=O)O)C(C)C)C(C)C (Isovaleryl-VV[Sta]A[Sta]-OH) |  |  |  |  |  | inactive |  | inactive |  |  |  | inactive |  |  |  |  |  |  | 
5 | COCCOCCO |  |  |  |  |  |  | inactive | inactive | inactive |  |  |  |  | inactive | inactive | inactive | inactive | inactive | 
6 | CN(C)CCCCCCN(C)C | inactive | inactive | inactive | inactive |  |  |  |  |  |  |  |  |  |  |  |  |  |  | 
7 | CN1CC[C@]23c4c5ccc(O)c4O[C@H]2[C@@H](O)C=C[C@H]3[C@H]1C5 |  |  |  | inactive |  | inactive | inactive |  | inactive | inactive | inactive | inactive |  | inactive | inactive | inactive | inactive | inactive | 
8 | N#CN |  |  | inactive |  |  | inactive | inactive | inactive | inactive | inactive | inactive | inactive | inactive | inactive | inactive | inactive | inactive | inactive | inactive
9 | Oc1c(Cl)cccc1Cl |  |  | inactive | inactive |  | inactive | inactive | inactive | inactive | inactive | inactive | inactive | inactive | inactive | inactive |  | inactive | inactive | inactive
10 | O=C(O)C1(c2ccc3c(c2)OC[C@H](Cc2ccc(-c4ccccc4)cc2)[C@H]3O)CCCC1 |  |  | inactive | 32.4 µM (active) |  | 5.3 µM (active) | 54.9 µM (active) |  |  |  | inactive |  |  |  |  | inactive |  |  | 40.8 µM (active)
11 | CC(C)CCCCCCCOP(=O)(Oc1ccccc1)Oc1ccccc1 |  |  | inactive | inactive |  | inactive |  |  |  | inactive | inactive | inactive |  | inactive | inactive |  |  | inactive | inactive
12 | CCCCCCCCCCCCCCC(Br)C(=O)O (centres undefined) | inactive | inactive | inactive | inactive |  | inactive | inactive | inactive | inactive | inactive | inactive | inactive |  | inactive | inactive |  | inactive |  | inactive
13 | CC(c1ccc(O)cc1)(c1ccc(O)cc1)c1ccc(O)cc1 |  |  | inactive |  |  |  | 49 µM (active) | inactive | inactive | inactive | inactive | inactive | inactive | inactive | inactive | inactive |  |  | inactive
14 | CN1C(=O)C(O)N=C(c2ccccc2)c2cc(Cl)ccc21 (centres undefined) |  |  |  | inactive |  |  | inactive | inactive | inactive | inactive | inactive |  | 31.7 µM (active) | inactive | inactive | inactive | inactive | inactive | 
15 | CCOc1cc(C(C)(C)C)ccc1C1COC(c2c(F)cccc2F)=N1 (centres undefined) |  |  | inactive | inactive |  | inactive | inactive | inactive | inactive |  | inactive | inactive |  | inactive | inactive | inactive |  |  | inactive
